Here are results for ten compounds from PubChem BioAssay (EPA / NIEHS).

The structures appear in SMILES notation. Records with an inconclusive call do not appear. Activity calls are given as the source filed them. Rule for the calls: active = hit-call score of the fitted dose curve at least 0.9, where 1 is the maximum; inconclusive = response in the unintended direction; inactive = score below 0.9.

Chain of rat CYP2D1, Cyp2d1 (gene 266684) (P10633 whole entry, looked up): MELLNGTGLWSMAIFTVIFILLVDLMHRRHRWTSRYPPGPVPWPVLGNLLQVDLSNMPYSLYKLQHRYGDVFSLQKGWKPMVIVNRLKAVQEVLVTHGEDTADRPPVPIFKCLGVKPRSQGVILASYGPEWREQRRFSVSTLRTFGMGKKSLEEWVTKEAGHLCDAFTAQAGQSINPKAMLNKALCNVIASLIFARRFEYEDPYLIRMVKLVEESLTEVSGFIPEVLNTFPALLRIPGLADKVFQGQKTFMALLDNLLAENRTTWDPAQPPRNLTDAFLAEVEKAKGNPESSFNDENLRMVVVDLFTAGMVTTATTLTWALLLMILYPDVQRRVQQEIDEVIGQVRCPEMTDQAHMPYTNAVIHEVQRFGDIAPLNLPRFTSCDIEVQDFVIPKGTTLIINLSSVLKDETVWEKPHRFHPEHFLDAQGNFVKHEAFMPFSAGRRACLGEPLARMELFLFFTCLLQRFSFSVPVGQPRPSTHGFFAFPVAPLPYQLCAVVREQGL

The target of the experiment is rat CYP2D1, Cyp2d1 (gene 266684) (UniProt P10633). Nature of the experiment: NVS_ADME_rCYP2D1: NovaScreen (NVS) CYP450-related Enzyme Activity (ADME) Assay for rat CYP2D1 (AID 2283122). The procedure:
NVS_ADME_rCYP2D1 is a biochemical, single-readout assay that uses extracted gene-proteins in a cell-free assay. Measurements were taken 0.75 hour after chemical dosing in a 96-well plate.NVS_ADME_rCYP2D1 is one of one assay component(s) measured or calculated from the NVS_ADME_rCYP2D1 assay. It is designed to make measurements of enzyme activity, a form of enzyme reporter, as detected with fluorescence intensity signals by Fluorescence technology.Data from the assay component NVS_ADME_rCYP2D1 was analyzed into 1 assay endpoint. This assay endpoint, NVS_ADME_rCYP2D1, was analyzed in the positive analysis fitting direction relative to Acetonitrile as the negative control and baseline of activity. Using a type of enzyme reporter, loss-of-signal activity can be used to understand changes in the enzymatic activity as they relate to the gene Cyp2d1. Furthermore, this assay endpoint can be referred to as a primary readout, because this assay has produced multiple assay endpoints where this one serves a enzymatic activity function. To generalize the intended target to other relatable targets, this assay endpoint is annotated to the cyp intended target family, where the subfamily is xenobiotic metabolism.
Binding assays used specific radioligands (tritiated, iodinated) with non-radioactive competitive displacement ligands in agonist or antagonist protocols (as indicated) and various reference compounds and inhibitors to titrate specific binding to receptors and transporters. Most enzyme assays (CYPs, kinases, phosphatases, proteases, HDACs) used recombinant protein and specific substrates (fluorescence mostly, some colorimetric and radioactive) and inhibitors, followed by a biochemical separation of substrate and product. All assays for the biochemical HTS were initially run in duplicate at a single concentration (10 uM for CYP450 assays and 25 uM for all others). Assay-chemical combinations meeting a pre-defined threshold (e.g., 30% inhibition and other criteria defined below) were then run in singleton concentration-response format with maximum concentration of 20 uM for CYPs and 50 uM for all others. Each assay was run with positive and negative controls, and concurrent controls on every plate. The follow-up (secondary) screen tested active chemical-pairs in concentration series, as well as a few additional assays not tested in the primary screen, some selected negative inactives, and several cases re-run in the concentration series for confirmatory purposes.
On to `CCOC(=O)C(Cl)Cc1cc(-n2nc(C)n(C(F)F)c2=O)c(F)cc1Cl` (stereo not given), for which the result was inactive.
`OC(c1ccc(Cl)cc1)(c1cncnc1)c1ccccc1Cl` (stereo not given): the AC50 was 7.23 µM (active).
With `COC(=O)N(OC)c1ccccc1COc1ccn(-c2ccc(Cl)cc2)n1`, the outcome was inactive.
With `O=C(Nc1ccccc1)Nc1ccnc(Cl)c1`, the AC50 was 10 µM (active).
In the case of `C=CCC1=C(C)[C@@H](OC(=O)[C@@H]2[C@@H](C=C(C)C)C2(C)C)CC1=O`, the AC50 is 1.05 µM (active).
Consider `CC1COC(Cn2cncn2)(c2ccc(Oc3ccc(Cl)cc3)cc2Cl)O1` (stereo not given), for which the AC50 is 0.685 µM (active).
As for `Cc1ccc(-c2c(Cl)nc(C#N)n2S(=O)(=O)N(C)C)cc1`, the AC50 is 13 µM (active).
Turning to `CCOP(=S)(OCC)SCn1c(=O)oc2cc(Cl)ccc21`, the AC50 is 7.17 µM (active).
In the case of `CO/C=C(/C(=O)OC)c1ccccc1Oc1cc(Oc2ccccc2C#N)ncn1`, the AC50 is 5.45 µM (active).
For `CCCC1COC(Cn2cncn2)(c2ccc(Cl)cc2Cl)O1` (stereo not given), the AC50 is 6.88 µM (active).
